Source: PubChem
Sampled rows, rich in hits. Any-hit rate of the full collection: about 18%.
TDP1 inh – qHTS Assay for Inhibitors of Tyrosyl-DNA Phosphodiesterase (TDP1) | recombinant TDP1, AlphaScreen DNA substrate cleavage | 350,000 tested, 0.28% active | Potency, µM (series often up to 130 µM), for the others: at the top dose activity change, negative = inhibition, actives largely listed as inhibitors | Tyrosyl-DNA phosphodiesterase 1 (Homo sapiens), Q9NUW8; also: potency is read from the fitted curve at half-maximal effect; nearly all actives have a fitted effect of over 40% in size
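Here, a 5' biotin and 3' phosphotyrosine-FITC DNA oligonucleotide reports Tdp1 activity: intact substrate bridges AlphaScreen beads, while cleavage leaves a 3' phosphate and drops signal. All incubations at room temperature.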
Six1-Eya2 inh – qHTS Assay for Inhibitors of the Six1/Eya2 Interaction | AlphaScreen GST-Six1/His-Eya2 binding, biochemical; stronger effect = lower value | activity change, % (concentration not given with the values) | 360,000 tested, 0.56% active | AID 651725, 2012; in the data active = activity change below about -65%; inconclusive = mostly about -30% to -63%
Target sequence (O00167 whole entry, looked up): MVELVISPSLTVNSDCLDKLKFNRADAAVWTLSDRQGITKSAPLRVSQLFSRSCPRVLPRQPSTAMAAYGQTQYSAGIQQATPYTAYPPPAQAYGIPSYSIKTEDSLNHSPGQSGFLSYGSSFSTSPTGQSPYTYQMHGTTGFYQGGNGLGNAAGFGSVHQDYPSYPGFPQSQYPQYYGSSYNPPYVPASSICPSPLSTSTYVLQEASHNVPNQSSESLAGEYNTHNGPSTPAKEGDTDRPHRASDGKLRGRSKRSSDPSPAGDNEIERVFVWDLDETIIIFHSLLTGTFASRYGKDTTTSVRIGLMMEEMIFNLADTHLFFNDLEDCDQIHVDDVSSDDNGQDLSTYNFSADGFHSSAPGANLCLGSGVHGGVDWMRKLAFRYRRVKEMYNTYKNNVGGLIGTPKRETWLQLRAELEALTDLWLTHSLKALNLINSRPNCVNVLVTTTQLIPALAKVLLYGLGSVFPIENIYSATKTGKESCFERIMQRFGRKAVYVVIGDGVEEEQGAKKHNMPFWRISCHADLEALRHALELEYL
Target sequence (Q15475 whole entry, looked up): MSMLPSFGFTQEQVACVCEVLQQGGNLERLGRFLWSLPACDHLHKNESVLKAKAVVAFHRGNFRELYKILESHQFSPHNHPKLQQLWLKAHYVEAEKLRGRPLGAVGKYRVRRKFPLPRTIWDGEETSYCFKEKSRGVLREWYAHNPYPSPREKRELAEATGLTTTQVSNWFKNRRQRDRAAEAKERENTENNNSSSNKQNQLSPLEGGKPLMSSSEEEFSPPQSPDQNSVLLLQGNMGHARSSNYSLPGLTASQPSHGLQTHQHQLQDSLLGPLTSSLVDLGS
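AlphaScreen with GST-Six1 and His-Eya2 (5X mix: 250 nM and 500 nM), glutathione donor and nickel acceptor beads; buffer 50 mM Tris pH 8.0, 300 mM NaCl, 1 mM TCEP; 1 h at 37 C in the dark.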
TDP1 cell noCPT – qHTS for Inhibitors of human tyrosyl-DNA phosphodiesterase 1 (TDP1): qHTS in cells in absence of CPT; AID 686978, 2013; 420,000 tested, 15% active; Potency, µM (titrated, usually from 46.2 µM), inactives show at the top dose activity change, negative = growth inhibition, actives largely listed as inhibitors; DT40 Tdp1-/- hTDP1 cells, no CPT, ATP luminescence, 48 h; also: potency is read from the fitted curve at half-maximal effect; nearly all actives have a fitted effect of over 55% in size
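Stably hTDP1-transfected Tdp1-null chicken DT40 cells were treated with library compounds minus camptothecin and grown for at least 48 hr at 37 °C, after which cellular ATP was quantified by luminescence.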
IL1B secr inh – qHTS for Inhibitors of Inflammasome Signaling: IL-1-beta AlphaLISA Primary Screen; THP-1 LPS/ATP IL-1B secretion, AlphaLISA, 16 h; stronger effect = lower value; activity change, % at 57.5 µM; 360,000 tested, 4.7% active; AID 743279, 2014; in the data active = activity change below about -50%; inconclusive = mostly about -30% to -49%
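THP-1 cells pretreated 1 hr with compounds (up to 57.5 uM final), then stimulated with LPS (250 ng/mL final) plus ATP (1.25 mM final); secreted IL-1B measured by AlphaLISA after 16 hr, decreased signal indicating inhibition.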
CtBP-E1A blk – qHTS Assay for Inhibitors of the CtBP/E1A Interaction | AlphaScreen GST-E1A/His-CtBP binding, 1536-well; stronger effect = lower value | 340,000 tested, 0.49% active | CtBP / adenovirus E1A interaction (AlphaScreen) | AID 651724, 2012 | activity change, % (no concentration beside the values); in the data active = activity change below about -65%; inconclusive = mostly about -30% to -63%
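GST-E1A and His-tagged CtBP (125 nM each as 5X stock) were preincubated with pin-transferred compound for 2 h at 37 °C in the dark, then glutathione donor and nickel acceptor beads were added for 1 h before AlphaScreen reading.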
TDP1 cell CPT – qHTS for Inhibitors of human tyrosyl-DNA phosphodiesterase 1 (TDP1): qHTS in cells in presence of CPT | Potency, µM (titrated, usually from 46.2 µM), for inactives: top-dose activity change, negative = growth inhibition, usual class: inhibitors | chicken DT40 Tdp1-/-;hTDP1 cells + 20 nM CPT, ATP luminescence, 48 h | 420,000 tested, 12% active | AID 686979, 2013; also: potency is read from the fitted curve at half-maximal effect; nearly all actives have a fitted effect of over 55% in size
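Chicken DT40 Tdp1-/- cells complemented with human TDP1, 400 cells/well, exposed to compounds plus 20 nM camptothecin for at least 48 h at 37 C; viability read as ATP content by CellTiter-Glo luminescence.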
An asterisk follows results filed as active; ? = inconclusive; . = not tested or not shown; [ ] = dose if it differs, or a comment. Unless noted, calls follow the shape of the dose curve; as a rule, active = well fitted curve in the direction sought with a large enough effect; inconclusive = small, poorly fitted or top-dose-only effect, or another doubt; inactive = no such curve, though single readings can be large; an effect the other way counts as inactive or inconclusive. % is scaled to controls: 0 for no effect and ±100 for the full control effect.

SMILES	TDP1 inh	Six1-Eya2 inh	TDP1 cell noCPT	IL1B secr inh	CtBP-E1A blk	TDP1 cell CPT
COc1cc2c(OC)cccc2cc1C(=O)O	-9%	-1	-11%	2	0	-4%
COc1ccc(N2c3ccccc3CN(Cc3ccccc3)[C@@H](C)[C@H]2Cc2c(C)cccc2C)cc1	.	-14	16µM*	32	-13	18µM*
O=c1c(=O)n(-c2ccccc2)ccn1Cc1cccc(C(F)(F)F)c1	4%	.	?	.	.	?
O=C(C1CCCCC1)N1CCN(c2nc(-c3ccc(F)cc3)cs2)CC1	-8%	-2	?	14	2	?
CCOC(=O)C1(Cc2ccc(OC)cc2)CCN(C(=O)c2ccc3[nH]ccc3c2)CC1	-10%	-8	7.3µM*	-4	-3	9.2µM*
COc1ccc(OC)c(NC(=S)N2CCN(c3ccccn3)CC2)c1	4%	-4	-21%	-12	-5	3%
COc1ccc(-c2nc3scc(CCNS(=O)(=O)c4ccc(Oc5ccccc5)cc4)n3n2)cc1OC	0%	.	?	.	.	?
CC1CCN(c2nc3c(c(=O)n(C)c(=O)n3C)n2CCSc2ncccn2)CC1	3%	4	?	20	-1	?
Cc1cccc(C)c1NC(=O)C1(C)CCC(=O)N1CCc1c[nH]c2ccccc12 (stereo not drawn)	.	1	-3%	19	4	-10%
CSc1ncccc1C(=O)N1CCN(C(=O)c2ccccc2)CC1	.	4	14%	0	2	-6%
Cc1cc(C)c2c(c1)C(=O)/C(=C/c1ccc(C(=O)O)cc1)CC2	4%	-7	-15%	-13	8	-16%
O=C(OCC(=O)N1CCN(c2ccccc2)CC1)c1cccc(Cl)c1	0%	-13	-14%	0	-16	-11%
Cc1ccc(C)c(N2CCN(C(C(=O)NC3CCCC3)c3ccco3)CC2)c1 (stereo not drawn)	.	-1	12µM*	-55*	-5	?
CC1NC(=O)c2cc3ccccc3cc2-n2c1nc1cc(Cl)ccc1c2=O (stereo not drawn)	.	-3	?	16	1	21µM*
O=C(CNC(=O)c1ccccc1)OCC(=O)c1cccs1	13%	-4	-9%	-1	4	-7%
c1ccc(C2=Nc3c(ccc4ccccc34)C(c3ccncc3)=NN2)cc1	6%	-27	21µM*	-2	-6	8.2µM*
O=c1nc(-c2ccccc2)c2cc(Cl)ccc2[nH]1	3%	?	1.3µM*	-19	-2	?
CCOC(=O)CSC1=NC(=O)/C(=C\c2ccc(Cl)cc2)S1	0%	2	7.3µM*	?	-9	4.6µM*
Cc1cc(C)cc(Oc2nc3c(c(=O)n(C)c(=O)n3C)n2Cc2ccc(F)cc2)c1	-2%	.	?	.	.	?
C=CCN1C(=O)C(CC(=O)Nc2ccc(OC)cc2)N(Cc2ccco2)C1=S (stereo not drawn)	3%	-1	-18%	15	2	-7%
CCOC(=O)/C=C/[C@H]1CC(c2ccccc2)(c2ccccc2)CO1	-16%	5	?	4	11	?
CCCCc1nc2c(c3c1C[C@H](C)OC3)CN(C(=O)Nc1cccc(C#N)c1)CC2	6%[12.3 µM]	.	.	.	.	.
CC1CCN(c2nc3c(c(=O)n(C)c(=O)n3C)n2CCSc2nc3ccccc3s2)CC1	2%	-2	21µM*	17	3	10µM*
COc1ccc(NC(=O)c2cc3ccccc3cc2OC)cc1OC	.	-13	18µM*	-20	.	?
COc1ccc(F)cc1S(=O)(=O)Nc1ccc2c(c1)CCCN2C(=O)c1cccs1	-4%	.	18µM*	.	.	?
SMILES	TDP1 inh	Six1-Eya2 inh	TDP1 cell noCPT	IL1B secr inh	CtBP-E1A blk	TDP1 cell CPT
CC1CCCC(NC(=O)CCn2c(=S)oc3ccccc32)C1C (stereo not drawn)	1%	10	?	10	-2	-16%
CCOC(=O)c1ccc(NC(=S)NCC(O)c2ccccc2)cc1 (stereo not drawn)	5%	-4	18µM*	8	2	?
Cc1cc2c(NC(=O)Nc3ccc(C(F)(F)F)cc3)cccc2nn1	4%	56	?	-55*	0	?
Fc1cccc(-c2nnn3c2nc(NCCc2ccccc2)c2ccccc23)c1	1%	.	-14%	.	.	5%
N#CCCN(Cc1ccccc1)C(C(=O)NC1CCCCC1)c1cc2ccccc2o1 (stereo not drawn)	.	-2	18µM*	33	1	21µM*
Cc1ccc(CNC(=O)c2cnn(-c3cccc(C)c3)c2C2CCN(C(=O)OC(C)(C)C)CC2)cc1	6%	.	23µM*	.	.	16µM*
CCOc1ccccc1NC(=O)c1c(NC(=O)c2ccccc2)sc2c1CCCC2	2%[12.3 µM]	.	?	.	.	4.1µM*
Cn1c(=O)c2c(SCC(=O)NCc3ccco3)nc(CC(C)(C)C)nc2n(C)c1=O	2%	-3	18µM*	24	-2	?
COc1ccc(NC(=O)CSC2CCCCC2)cc1	-2%	2	-20%	1	3	-20%
COc1ccc(NC(=O)/C=C2\SC(=O)NC2=O)cc1	8%	-8	13%	-51*	4	12%
Cn1c(C(=O)N/N=C/c2ccccc2)cc2ccccc21	5%	-1	?	-6	.	0%
CC(=O)c1ccc(NC(=O)c2c3c(nc4ccccc24)C(=O)N(C2CCCCC2)C3)cc1	2%	.	21µM*	.	.	21µM*
CCOC(=O)c1ccc(S(=O)(=O)N2CCN(CC(O)COc3cccc(C(C)=O)c3)CC2)cc1 (stereo not drawn)	.	-5	-6%	-78*	-16	-10%
COc1ccc(-c2nnc(SCC(=O)Nc3c(C)cccc3C)nc2-c2ccc(OC)cc2)cc1	.	.	1.8µM*	.	.	?
CCOC(=O)c1cc2c(C(F)(F)F)cc(-c3ccccc3)nc2o1	4%	2	2%	9	2	-8%
